Values joined by “and” are separate entries in the source; they are usually repeats but may differ in a detail not shown here. Identical values can stand only once. About 3,500 (0.97%) of roughly 360,000 compounds were called active. This is one part of a sample in which actives are shown more often than they occur.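 The calls were made as follows: active = activation above a per-plate cutoff, the mean activation of sample wells on that plate plus 3 SD (cut at about 8% in these data); inactive = the rest.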 A structure can be active in one record and inactive in another.

The target of this experiment is Melanocortin receptor 4 (Homo sapiens) (UniProt P32245). Briefly: activators of MC4R beta-arrestin recruitment – cell-based, luminescence, agonist arm of biased-ligand search, primary screen (AID 540308). The note with it: U2OS MC4R beta-arrestin complementation, at 8.9 µM, stronger effect = higher value, percent of melanotan II response, DMSO zero.
Melanocortin receptor 4 (Homo sapiens), sequence (P32245 whole entry, looked up): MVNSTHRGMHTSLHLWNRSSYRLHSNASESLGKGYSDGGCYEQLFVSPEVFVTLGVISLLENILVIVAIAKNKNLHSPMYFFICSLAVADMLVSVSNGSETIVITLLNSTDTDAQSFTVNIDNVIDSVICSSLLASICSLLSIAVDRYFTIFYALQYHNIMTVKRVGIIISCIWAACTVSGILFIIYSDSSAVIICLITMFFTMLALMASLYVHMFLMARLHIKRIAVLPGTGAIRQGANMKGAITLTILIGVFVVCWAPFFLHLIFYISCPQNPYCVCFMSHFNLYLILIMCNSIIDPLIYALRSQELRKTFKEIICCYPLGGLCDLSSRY
As for `COc1ccc(CCNC(=O)C(Sc2ccccn2)c2ccccc2)cc1OC` (configuration not stated), the activation is -0.76% (inactive).
With `COc1ccc(C(CCNCc2ccccc2F)c2ccc(F)cc2)cc1` (configuration not stated) the figure was 2.17% (inactive).
With `CSc1ccc(/C=N\NC(=O)COc2ccc(Cl)cc2Br)cc1` the figure was 36.4% (active); with `N#Cc1nc(-c2cccc3ccccc23)oc1N`, -1.15% (inactive); with `O=C(Nc1ccc(Cl)cc1)c1csc([C@@H]2O[C@H](CO)[C@H](O)[C@H](O)[C@H]2O)n1`, -0.59% (inactive).
For `COC(=O)c1sccc1NN1C(=O)c2ccccc2C1=O`, the activation was 1.29% (inactive).
With `CS(=O)(=O)Nc1cccc(-c2cn3ccccc3n2)c1`, the activation was -3.26% (inactive).
The value for `CCCNC(=O)c1cc(C2CCCCN2S(=O)(=O)c2ccc(C#N)cc2)on1` (configuration not stated) was 0.19% (inactive).
With `COc1ccccc1N1CCN(C(=O)C(=O)N/N=C/c2ccccc2F)CC1` the figure was -3.16% (inactive).
The value for `O=C(Nc1cccc2ncccc12)c1ccc(-c2ccc(Cl)cc2Cl)o1` was 20.2% (active).
Turning to `O=C(NCCCN1CCCCC1)c1ccc2c(c1)NC(=O)C(N1CCOCC1)S2` (configuration not stated), the activation is -0.87% (inactive).
On to `OC[C@@H]1CN(C2CCCC2)C[C@H](n2cnc3c(NC4CCC4)ncnc32)O1`, for which the activation was -0.37% (inactive).
With `CCOC(=O)c1c(C)[nH]c(C(=O)NCCN2CCOCC2)c1C`, the activation is -1.01% (inactive).
With `O=C(NCc1cccnc1)c1cc(C2CCCCN2C(=O)CCc2ccccc2)on1` (configuration not stated) the figure was -1.7% (inactive).
With `CSc1ccc(CN2CCC2(C)C(=O)NCc2ccccc2Br)cc1` (configuration not stated) the figure was 0.53% (inactive); with `O=C(CN1CCN(Cc2ccccc2)CC1)NC(c1ccccc1)c1ccccc1`, 1.85% (inactive); with `CCOC(=O)c1c(NC(=O)C2CCN(S(=O)(=O)c3ccc(Cl)cc3)CC2)sc2c1CCCC2`, 2.72% (inactive).
Consider `COc1ccccc1CC1(C)C(=O)Nc2ccc(OC(F)(F)F)cc21` (configuration not stated), for which the activation is 4.13% (inactive).
With `C#Cc1ccc(NC(=O)C2(C)CCN2C(=O)Cc2ccc(-c3ccccc3)cc2)cc1` (configuration not stated) the figure was 0.34% (inactive); with `Cc1ccc(Cn2c(C)c(C(=O)NCc3ccccc3C(F)(F)F)sc2=O)cc1`, 0.28% (inactive); with `COC(=O)c1nc2n(n1)C(c1ccc([N+](=O)[O-])cc1)C(C(=O)Nc1ccc(Cl)cc1)=C(C)N2` (configuration not stated), 9.62% (active).
With `O=C(Nc1cccc(C(F)(F)F)c1)c1ccc(N2CCNCC2)c([N+](=O)[O-])c1` the figure was -2.39% (inactive); with `CSc1ccc(CNC(=O)C2(C)CCCN2C)cc1` (configuration not stated), 1.3% (inactive); with `CSc1ccc(CN2CCC2(C)C(=O)Nc2ccc(C)c(O)c2)cc1` (configuration not stated), -0.16% (inactive).
The value for `CC1(C(=O)NS(=O)(=O)c2cccc(F)c2)CCN1C(=O)c1cccc2ccccc12` (configuration not stated) was -0.68% (inactive).
Consider `CSc1ncccc1C(=O)Nc1ccc2c(c1)OCO2`, for which the activation was -2.93% (inactive).
As for `CCCCc1ccc(S(=O)(=O)NC(=O)C2(C)CCN2C(=O)c2ccccc2)cc1` (configuration not stated), the activation is 0.97% (inactive).
The value for `CN(CC(=O)Nc1ccc(Cl)cc1)C(=O)c1ccc(COc2ccccc2)cc1` was 23.3% (active).
With `CC1(C(=O)NS(=O)(=O)c2ccc(Cl)cc2)CCN1C(=O)CC1CCCC1` (configuration not stated) the figure was 1.72% (inactive); with `COc1ccccc1C(=O)COC(=O)COc1ccc(C#N)cc1`, -0.25% (inactive); with `Clc1ccc(Nc2ncnc3c2nnn3Cc2ccccc2)cc1`, 19.9% (active).
The value for `Cc1ccc(NC(=O)CCNS(=O)(=O)c2ccc3c(c2)oc(=O)n3C)cc1C` was -0.21% (inactive); that for `CC(O)(c1cccc(F)c1)c1nc(-c2ccc3c(c2)OCO3)cs1` (configuration not stated) was 3.56% (inactive); that for `COc1cccc(NC(=S)NC(=O)c2c(Cl)c(C)nn2C)c1` was 16.6% (active).
As to `COc1ccccc1C(=O)OCC(=O)NCCNC(=O)COC(=O)c1ccccc1OC`, the activation is -1.16% (inactive).
The value for `Cc1nn(-c2ccccc2)c(NC(=O)c2cccs2)c(-c2ccc(Cl)cc2)c1=O` was -1.07% (inactive); that for `O=C1CC(NNc2ccccc2)C(=O)N1c1cccc(Cl)c1` (configuration not stated) was 2.47% (inactive).
With `COC(=O)c1sccc1NC(=O)c1ccc(Cl)cc1` the figure was 3.1% (inactive).
Regarding `COc1ccc(S(=O)(=O)Nc2ccc3cn[nH]c3c2)cc1[N+](=O)[O-]`, the activation is -0.37% (inactive).
With `CC1(C(=O)NS(=O)(=O)c2cccc(OC(F)F)c2)CCN1C(=O)C1CC1` (configuration not stated) the figure was -1.02% (inactive); with `CSc1ccc(S(=O)(=O)NCc2ccc(Cl)cc2)cc1`, 10.2% (active).
With `CC1(C(=O)Nc2cccnc2)Cc2c(-c3ccccc3)ccnc2O1` (configuration not stated) the figure was -1.27% (inactive).
The value for `COc1ccc(CCNC(=O)Nc2ccc3c(c2)c(=O)n(C)n3C)cc1OC` was 1.3% (inactive); that for `O=C(CC(=O)N/N=C\c1cccc(Cl)c1Cl)NCc1ccccc1` was -2.24% (inactive).
Regarding `CCc1nc2c(OCc3cccc(OC)c3)cccn2c1N(C)C(=O)C(C)C`, the activation was 1.4% (inactive).
With `CC1(C(=O)NCc2ccco2)Cc2c(-c3ccc4c(c3)OCO4)ccnc2O1` (configuration not stated) the figure was 0.01% (inactive); with `O=C(NC(=S)Nc1cccc2c(O)cccc12)c1cccc(Br)c1`, 30.6% (active).
As for `Cc1nc2c(OCc3ccc(Cl)cc3)cccn2c1N(C)Cc1cccs1`, the activation is -2.75% (inactive).
The value for `CC(C)(C(=O)N1CCC1(C)C(=O)NS(=O)(=O)c1ccc(Br)cc1)c1ccccc1` (configuration not stated) was -0.16% (inactive); that for `O=C(N/N=C/c1ccc(OC(=O)c2ccccc2Cl)cc1)c1ccc(O)cc1` was 13.4% (active).
For `COc1cccc(C(O)c2ncc(-c3ccc4ccccc4c3)[nH]2)c1` (configuration not stated), the activation is -2.03% (inactive).
On to `Cc1c(C#N)c(NC(=O)c2ccccc2)n(Cc2ccccc2)c1C`, for which the activation is 1.54% (inactive).
The value for `CCCS(=O)(=O)NC(=O)C1(C)CCCN(C(=O)c2cc(C)on2)C1` (configuration not stated) was 1.12% (inactive).
With `COCCNc1ncnc2c1ncn2[C@H]1CN(Cc2ccc(OC)cc2)C[C@@H](CO)O1` the figure was 0% (inactive); with `CCc1nc2c(OCCOc3ccccc3)cccn2c1N(C)C(=O)c1ccc(OC)cc1`, -0.76% (inactive); with `COc1ccc(-c2csc(C(O)c3cccc(Cl)c3)n2)cn1` (configuration not stated), -0.23% (inactive).
In the case of `CCn1c(C(O)c2cc(OC)ccc2OC)nc2ccccc21` (configuration not stated), the activation was -1.32% (inactive).
With `CC(C)(C)C(=O)Nc1ccc(C(=O)N/N=C/c2ccccc2OC(=O)c2ccc(Cl)cc2Cl)cc1` the figure was -0.61% (inactive); with `CC1CCCC(NC(=O)c2cc(-c3ccncc3)nc3ccccc23)C1C` (configuration not stated), 8.93% (active); with `CS(=O)(=O)c1cccc(-c2ccc3nncn3c2)c1`, 0.6% (inactive).
As to `COCCCNC(=O)c1ccc(-c2c(C)noc2C)c2ccoc12`, the activation is -0.44% (inactive).
With `Cc1ccc(NC(=O)Nc2cc(-c3ccccc3)nn2C)cc1Cl` the figure was -0.42% (inactive).
The value for `CCOC(=O)C1CCCN(C(=O)c2ccc(N(C)C)cc2)CC1` (configuration not stated) was -0.51% (inactive); that for `COc1cc2ccccc2cc1C(=O)Nc1ccncc1` was -0.89% (inactive).
With `O=c1[nH]cnc2c1c(-c1ccccc1)cn2-c1ccc(F)cc1` the figure was 8.69% (active); with `O=C(CSc1nc2cccc(F)c2c(=O)n1-c1ccccc1)Nc1ccc2c(c1)CCC2`, 1.04% (inactive).
In the case of `CC(C)CNC(=O)C1(C)CCCN1C(=O)CSc1ccccc1` (configuration not stated), the activation was -1.48% (inactive).
`COc1ccc(C(=O)OCC(=O)NCCCc2ccccc2)cc1OC`: the activation is 1.24% (inactive).
With `COc1c(Cl)cc(C(=O)Nc2ccc(Cl)cn2)cc1Cl` the figure was 10.6% (active); with `CC(CNc1ccc([N+](=O)[O-])cc1)NC(=O)c1ccccc1Br` (configuration not stated), 0.96% (inactive); with `NC(c1ccccc1)c1csc(NC(=O)Nc2cccc(C(F)(F)F)c2)n1` (configuration not stated), 7.09% (inactive).
With `CCNC(=O)C1CCCN(C(=O)c2cc(F)ccc2C)CC1` (configuration not stated) the figure was 1.6% (inactive); with `Cc1ccc(NS(=O)(=O)c2cc3c(cc2Br)NC(=O)CO3)cc1C`, 1.67% (inactive).
The value for `CCNC(=O)C1(C)CCCN1C(=O)c1ccc(N(C)C)cc1` (configuration not stated) was -0.82% (inactive); that for `Nc1nc(CSc2nnnn2-c2ccccc2)nc(Nc2ccccc2)n1` was 3.67% (inactive).
`COc1ccc(C(C)(O)c2nc(-c3cc(F)cc(F)c3)cs2)cc1` (configuration not stated): the activation is 3.01% (inactive).
The value for `COc1cc(NC(=O)c2cncc(-c3ccc(C#N)cc3)c2)cc(C(=O)Nc2cccc(C(F)(F)F)c2)c1` was 2.04% (inactive) and 10.5% (active); that for `Cc1cc(C(=O)N2CCCC2(C)C(=O)O)c(C)o1` (configuration not stated) was -0.89% (inactive); that for `Cc1coc2c(O)cc3c(c12)OC1(N2CCCCC2)C(=O)NCCCC31` (configuration not stated) was 8.45% (active).
The value for `COC(=O)C1=C(O)/C(=C/c2ccc(OCC(=O)Nc3ccccc3)cc2)N=C1C` was -2.96% (inactive).
Consider `CCCS(=O)(=O)NC(=O)C1(C)CCN(C(=O)c2sccc2C)C1` (configuration not stated), for which the activation is -0.75% (inactive).
The value for `CN(C)CCNC(=O)c1cccc(-c2cnc3c(NC=O)cc(-c4cccc(C(F)(F)F)c4)cn23)c1` was 13.3% (active); that for `CCCCNc1nc2c(c(=O)n(C)c(=O)n2C)n1Cc1cccc(OC)c1` was -2.77% (inactive).
The value for `CCc1nc2c(OCc3ccccc3)cccn2c1N(C)C(=O)c1ccco1` was -0.58% (inactive); that for `CC(=O)c1cccc(-c2cnc3c(NC=O)cc(-c4ccc(N5CCN(C)CC5)cc4)cn23)c1` was -0.45% (inactive); that for `NC(=O)C1CCN(C(=O)c2cn(-c3ccccc3)nc2-c2cccnc2)CC1` was 8.8% (active).
`COc1ccc2sc(-c3ccc(S(C)(=O)=O)cc3)c(C#Cc3cncn3C)c2c1`: the activation was 35.2% (active).
The value for `O=C(Nc1ccc(Cl)cn1)c1ccc2c(c1)OCCO2` was 0.85% (inactive).
The value for `COc1ccc(Cc2nnc(NC(=O)c3ccc(OC)cc3OC)s2)cc1` was 16.6% (active).
The value for `S=C(NCCCc1cnc[nH]1)NCCCN(Cc1ccc(Cl)c(Cl)c1)c1ccc(Br)cn1` was 17.5% (active).
Take `CCN1C[C@@H]2[C@@H]3C(=O)N(Cc4ccccc4)C(=O)[C@@H]3[C@](Cc3ccccc3)(C(=O)OC)N2C1=NC1CCCCC1`: the activation is 13.2% (active).
The value for `Cc1ccc(Nc2nnc(SC(C)C(=O)NC3CC3)s2)cc1` (configuration not stated) was 1.11% (inactive).

Source of the values: PubChem BioAssay AID540308 (The Scripps Research Institute Molecular Screening Center, 2011).
